Screening results deposited in PubChem BioAssay by National Center for Advancing Translational Sciences (NCATS).
Shown are actives, neighbours in structure and some others; about 19% of the full set was active somewhere.
IL1B secr inh – inhibitors of inflammasome signaling (IL-1 beta secretion); THP-1 LPS/ATP IL-1B secretion, AlphaLISA, 16 h; hits give low values; 4.7% of 360,000 active; AID 743279; activity change, % at 57.5 µM; in the data active = activity change below about -50%; inconclusive = mostly about -30% to -49%; note: % is set by controls: 0 for no effect and ±100 for the full control effect
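THP-1 cells pretreated 1 hr with compounds (up to 57.5 uM final), then stimulated with LPS (250 ng/mL final) plus ATP (1.25 mM final); secreted IL-1B measured by AlphaLISA after 16 hr, decreased signal indicating inhibition.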
TGFb inhibitor – TGF-b pathway inhibition; HepG2 CAGA-GFP TGF-b/SMAD3 reporter, GFP fluorescence, 18 h; TGF-beta stimulated, 500 pg/mL final; Potency, µM (top dose mostly 46.1 µM), inactives show at the highest dose activity, negative = inhibition, actives largely listed as inhibitors; 1.2% of 410,000 active; AID 588855; note: potency is the fitted concentration of half-maximal effect; % is set by controls: 0 for no effect and ±100 for the full control effect; nearly all actives have a fitted effect of over 65% in size
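TGF-beta reporter screen: HEPG2 CAGA-GFP, 1% FBS, 500 pg/mL TGF-beta final, 18 h; per-cell GFP summed per well; curves fitted and categorized by class.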
TDP1 cell noCPT – qHTS for Inhibitors of human tyrosyl-DNA phosphodiesterase 1 (TDP1): qHTS in cells in absence of CPT; DT40 Tdp1-/- hTDP1 cells, no CPT, ATP luminescence, 48 h; Potency, µM (series often up to 46.2 µM), without a hit: top-dose activity change, negative = growth inhibition, actives largely listed as inhibitors; 15% of 420,000 active; AID 686978, 2013; note: potency is the fitted concentration of half-maximal effect; % is set by controls: 0 for no effect and ±100 for the full control effect; nearly all actives have a fitted effect of over 55% in size
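Compound effects on proliferation are scored in DT40 Tdp1-/-;hTDP1 cells in the absence of CPT. ATP levels (CellTiter-Glo luminescence) are recorded after a ≥48 hr, 37 °C incubation.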
TDP1 cell CPT – DT40-hTDP1 cell growth loss with CPT; chicken DT40 Tdp1-/-;hTDP1 cells + 20 nM CPT, ATP luminescence, 48 h; 12% of 420,000 active; Potency, µM (series often up to 46.2 µM), for the others: top-dose activity change, negative = growth inhibition, usual class: inhibitors; AID 686979; note: potency is the fitted concentration of half-maximal effect; % is set by controls: 0 for no effect and ±100 for the full control effect; nearly all actives have a fitted effect of over 55% in size
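Chicken DT40 Tdp1-/- cells complemented with human TDP1, 400 cells/well, exposed to compounds plus 20 nM camptothecin for at least 48 h at 37 C; viability read as ATP content by CellTiter-Glo luminescence.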
HepG2 tox – kills HepG2 cells in TGF-b inhibitor counter-screen; 0.76% of 410,000 active; HepG2 CAGA-GFP viability, ATP luminescence, 18 h; Potency, µM (titrated, usually from 46.1 µM), inactives show top-dose activity change, negative = cytotoxicity, actives largely listed as cytotoxic; AID 588856; note: potency is the fitted concentration of half-maximal effect
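CellTiter-Glo luminescence gave cytotoxicity after 18 hours at 37 degrees C. The cells were HepG2 CAGA-GFP in 1% FBS DMEM, stimulated with 500 pg/mL TGF-beta after compound addition. %Activity was normalised to no-cell wells (complete cell-killing) and DMSO (no toxicity), and curves were fitted and classified.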
ASM inhibitor – blocks human secretory acid sphingomyelinase. placental ASM, HMU-PC fluorogenic substrate, 60 min. Potency, µM (top dose mostly 57.5 µM), inactives show top-dose activity change, negative = inhibition, most hits filed as inhibitors. 0.006% of 340,000 active. AID 504937; note: potency is the fitted concentration of half-maximal effect
Target sequence (P17405 47-631 limits assumed): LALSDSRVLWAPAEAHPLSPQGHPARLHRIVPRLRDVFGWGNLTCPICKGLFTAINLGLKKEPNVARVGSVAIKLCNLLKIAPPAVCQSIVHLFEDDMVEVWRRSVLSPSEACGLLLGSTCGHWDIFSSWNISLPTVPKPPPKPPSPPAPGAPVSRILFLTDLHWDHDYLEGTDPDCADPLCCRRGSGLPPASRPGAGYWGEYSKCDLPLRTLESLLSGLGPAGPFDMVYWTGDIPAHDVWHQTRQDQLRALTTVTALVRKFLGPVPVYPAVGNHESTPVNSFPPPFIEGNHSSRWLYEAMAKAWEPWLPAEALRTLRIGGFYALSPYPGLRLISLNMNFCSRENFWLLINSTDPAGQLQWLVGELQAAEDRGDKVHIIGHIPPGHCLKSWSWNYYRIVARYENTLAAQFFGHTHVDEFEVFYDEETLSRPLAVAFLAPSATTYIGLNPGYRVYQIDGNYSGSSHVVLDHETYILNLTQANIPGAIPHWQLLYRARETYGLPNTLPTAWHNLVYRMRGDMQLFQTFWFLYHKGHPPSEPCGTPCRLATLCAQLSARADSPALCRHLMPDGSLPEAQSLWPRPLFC
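Human placenta-derived ASM preincubated with compound 10 min at room temperature, then reacted with 9 uM (final) fluorogenic HMU-PC substrate for 60 min at 37 C. Stop solution raises pH to 10; fluorescence read at Ex 386/Em 447 nm.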
The depositor's hits bear a star; i = inactive; u = inconclusive; x = no result given. Unless noted, calls come from the whole dose curve; as a rule, active = well fitted curve in the direction sought with a large enough effect; inconclusive = small, poorly fitted or top-dose-only effect, or another doubt; inactive = no such curve, though single readings can be large; an effect the other way counts as inactive or inconclusive.

SMILES | IL1B secr inh | TGFb inhibitor | TDP1 cell noCPT | TDP1 cell CPT | HepG2 tox | ASM inhibitor
O=C(Nc1ccc(C2=NCCN2)cc1)c1ccc(C(=O)Nc2ccc(C3=NCCN3)cc2)c([N+](=O)[O-])c1 | -6 | 4% | 6.5µM* | 6.5µM* | 27% | -3%
O=C(c1cc2n(n1)C(C(F)(F)F)CC(c1ccco1)N2)N1CCN(c2ccccn2)CC1 (centres undefined) | -14 | -13% | 26µM* | u | -1% | 0%
c1ccc2c(C3=NNC(=NC4CCCCC4)SC3)c[nH]c2c1 | -96* | u | u | u | -37% | 0%
CC(C)(C)c1ccc(C(=O)N2CCOC23CCCCC3)cc1 | 32 | 13% | 13µM* | 15µM* | 0% | x
CCOc1ccc(-c2cc(CCCC(=O)NCc3ccc(C)cc3)no2)cc1 | 3 | -21% | -24% | -22% | -11% | -2%
CCCCOc1ccc(/C=N/NC(=S)Nc2cccc(C)c2C)cc1 | 6 | 3% | u | u | -17% | -11%
Cc1ccc(NC(=O)c2ccc(NCCc3ccccc3)c([N+](=O)[O-])c2)cc1F | 3 | 5% | u | u | -5% | -10%
COc1ccccc1NC(=O)CSc1n[nH]c(-c2ccccn2)n1 | 108 | 8% | 15µM* | u | -34% | -4%
O=C(/C=C/c1cn(-c2ccccc2)nc1-c1cccnc1)N1CCCCC1 | -20 | -29% | 18µM* | u | -36% | -1%
O=C(COc1ccc2ccccc2c1Br)Nc1ccncc1 | -1 | -27% | 7.3µM* | 10µM* | -17% | -2%
CC(C)N(CC(N)=O)c1ccc(S(=O)(=O)N2CCCC2)cn1 | 9 | -3% | -1% | -6% | 3% | 2%
CCOc1ccc(-c2nc(CSCC(=O)NC3CC3)c(C)o2)cc1 | 10 | 22% | u | u | -17% | 0%
C/C(CC(=O)Nc1ccc(C)c(Cl)c1)=N\NC(=O)Cc1cccs1 | -6 | u | -10% | -26% | -17% | -3%
Cc1ccccc1NC(=O)c1ccc(F)c(S(=O)(=O)N(C)Cc2ccccc2)c1 | x | -20% | 21µM* | u | -25% | x
O=C(Cn1c(=O)sc2ccccc21)Nc1ccccc1 | -7 | -2% | 21µM* | 26µM* | -1% | -3%
CCN(C(=O)CSc1n[nH]c(-c2ccccc2)n1)c1c(N)n(Cc2ccccc2)c(=O)[nH]c1=O | -13 | -7% | 10% | -13% | -2% | 0%
CN(C)S(=O)(=O)N(CC(=O)N1CCN(Cc2ccccc2)CC1)c1ccccc1 | 16 | 4% | -12% | u | -19% | 3%
COc1cc(NC(=O)C(CC(C)C)NS(=O)(=O)c2ccc3c(c2)CCCC(=O)N3)cc(OC)c1 (centres undefined) | x | u | -6% | -20% | 12% | x
OC(CN1CCOCC1)Cn1c2ccccc2c2ccccc21 (centres undefined) | -7 | 4% | u | 5% | -33% | 0%
COc1ccc(NC(=O)N(CCCN(C)C)Cc2cc3cc(OC)ccc3[nH]c2=O)cc1 | -11 | -2% | -23% | u | -5% | 13%
O=C1CNC(=S)N1C1CCCCCC1 | 6 | -1% | -7% | 17% | 5% | -1%
CN1C(=O)c2ccc(C(=O)NCc3ccco3)cc2C1=O | -6 | -5% | 17% | -3% | 3% | -2%
COCCN1Cc2cccc(C(=O)Nc3cccc(-c4nc5ccccc5[nH]4)c3)c2C1=O | -6 | 32% | 16µM* | 4.6µM* | -2% | -24%
COC(=O)/C(=C1/Oc2cc(C)oc(=O)c2S1)C(F)(F)F | -102* | 5.6µM* | 2.1µM* | 2.3µM* | -30% | -1%
CN(C)c1ccc(CN(Cc2ccco2)C(=O)c2ccco2)cc1 | -28 | 6% | u | u | -13% | -3%
SMILES | IL1B secr inh | TGFb inhibitor | TDP1 cell noCPT | TDP1 cell CPT | HepG2 tox | ASM inhibitor
CS(=O)(=O)c1nc(-c2ccc(F)cc2)cc(C(F)(F)F)n1 | -103* | u | 1.8µM* | 1.3µM* | 11µM* | -1%
N/C(=N\OC(=O)c1ccc(Cl)c([N+](=O)[O-])c1)c1ccccn1 | -107* | 6% | -20% | -5% | -8% | 0%
CC(=O)Oc1ccc(Cl)cc1/C=C/c1ccc2ccccc2n1 | -2 | u | 29µM* | u | -75% | 19%
COc1ccc2nc(-c3ccccc3)cc(C(=O)OCC(=O)N3CC(C)OC(C)C3)c2c1 (centres undefined) | u | -10% | u | u | -14% | i
COc1cccc(-c2cncnc2Nc2ccc(F)cc2)c1 | x | x | -8% | -27% | x | x
CC1=C(C(=O)Nc2ccccc2C)C(c2ccco2)n2ncnc2N1 (centres undefined) | x | u | -26% | -8% | -27% | x
Cc1cccc(Cn2c(C)nc3c(N)c(C)c(C)cc32)c1 | -7 | 14% | 16µM* | -16% | 0% | -4%
CCCSC(=O)N(CC)CC(=O)Nc1c(CC)cccc1CC | -7 | -2% | -11% | -7% | 1% | 1%
Cc1ccc(S(=O)(=O)N(C)c2ccc(OC(C)C(=O)N(C)c3ccccc3)cc2)cc1 (centres undefined) | 6 | -6% | 18µM* | 15µM* | -27% | 0%
CNC(=S)N/N=C(\C)c1ccc(Cl)s1 | 3 | u | 4.6µM* | 2.9µM* | -22% | x
CCCNC(=O)C1CC(=O)N(c2ccc(OCc3ccc(Cl)cc3)cc2)C1 (centres undefined) | 15 | 5% | 8.2µM* | u | -12% | -5%
Cc1coc2c(C)c3oc(=O)c(CCC(=O)NCCc4ccccc4F)c(C)c3cc12 | x | -9% | 16µM* | u | -17% | x
O=c1c(-c2ccccc2)nc2ccccc2n1C(c1ccccc1)c1nc2ccccc2[nH]1 (centres undefined) | -53* | x | -19% | -25% | x | x
Cc1ccc(CN(C(=O)COc2ccc(Cl)cc2Cl)C2CCS(=O)(=O)C2)o1 (centres undefined) | x | x | u | u | -27% | x
CC(C)C[C@H]1CNC(=O)C(=O)N1C[C@@H]1CCCN1C[C@H](Cc1ccc(O)cc1)N1C[C@H](Cc2ccccc2)N(CC2CCCCC2)C(=O)C1=O | -59* | x | u | u | x | x
